SMILES strings stand for the structures. This is part of a sample that, as a whole, favours compounds with a hit. Of some 83,000 tested, about 20% had one in any assay.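 48-hour exposure, single concentration, 96-well plates; percent growth endpoint where 0 means no net growth. Active: below 10.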 Activity calls are given as the source filed them.

This assay has as its system U251 CNS. The experiment in a line: NCI-60 one-dose screen, 48 h (100 = growth as untreated, 0 = no growth, -100 = all killed). Particulars: 10 µM unless noted.
As to `Cc1ccc(S(=O)(=O)c2nc(S(=O)(=O)c3ccc(C)cc3)c(Cl)s2)cc1`, the growth is -38.5% (active). Regarding `CCCCSc1nc(Nc2ccc(C(C)=O)cc2)c(C#N)c(-c2ccc(OC)cc2)n1`, the growth is 10.2% (inactive). Consider `CCOC(=O)C1=C(N)N(c2ccccc2)C2=C(C(=O)CC(C)(C)C2)C1c1ccc([N+](=O)[O-])cc1` (stereo not drawn), for which the growth was 101% (inactive). As to `Cc1cccc(Nc2nc3ccccc3nc2/C=C/c2ccc(F)cc2)c1`, the growth is 94% (inactive). On to `Cc1cccc(NC(=O)CN2CCN(c3ncnc4c3cnn4-c3ccccc3)CC2)c1`, for which the growth was 89% (inactive). Next, `Cn1cc(-c2cc3nc(-c4c[nH]c5ccc(Br)cc45)cc(N)n3n2)c2ccccc21`: -89.9% (active); `C#CCOc1ccc(/C=N/Nc2nc(-c3cc4cc(OC)ccc4oc3=O)cs2)cc1OC`: 38.5% (inactive); `CC1(C)CC[C@]2(C(=O)O)CC[C@]3(C)C(=CCC4[C@@]5(C)C[C@@H](O)[C@@H]6OC(c7ccc(F)cc7)OC[C@@]6(C)C5CC[C@]43C)C2C1` (stereo partly drawn): 14.7% (inactive).

For `O=C(NN1C(=O)/C(=C/C=C/c2ccc([N+](=O)[O-])o2)SC1=S)c1cccc(O)c1`, the growth is -96.2% (active).

Turning to `Cc1ccc(C(=O)NN2C(=O)/C(=C/C=C/c3ccc([N+](=O)[O-])o3)SC2=S)cc1`, the growth was -98.9% (active). Turning to `N/C(=N\c1nc2ccccc2s1)NC(=O)Nc1c(Cl)cccc1Cl`, the growth is 27.9% (inactive). Turning to `O=C(CN1C(=O)/C(=C/c2ccccc2Cl)SC1=S)N1CCOCC1`, the growth is 93.4% (inactive). Turning to `CN(C)c1nc(NCCNS(=O)(=O)c2ccc(C3=Nc4c(N)nc(N)nc4NC(c4ccc(C(F)(F)F)cc4)C3)cc2)nc(Nc2ccc(F)cc2)n1` (stereo not drawn), the growth is 0.0667% (active).

Consider `O=C(CSc1nc2ccccc2c(=O)[nH]1)NCCN1CCCCC1`, for which the growth is 98.7% (inactive). On to `Cn1cc(-c2nnc(N)nc2-c2c[nH]c3ccc(Br)cc23)c2cc(Br)cnc21`, for which the growth was 62.4% (inactive). Turning to `O=C(O)Cn1c(O)c(/C=C2/C=c3cc4c(cc3=NC2=O)OCCO4)sc1=S`, the growth is 109% (inactive).

Take `N/C(=N\c1nc2ccccc2s1)NC(=O)Nc1ccc(Cl)cc1Cl`: the growth is -97.9% (active). Next, `Cc1ccc(-c2nc(C#N)c(S(=O)(=O)N3CCN(S(=O)(=O)c4ccccc4)CC3)o2)cc1`: 24.3% (inactive); `COc1cccc(-c2nc(Nc3ccc(S(N)(=O)=O)cc3)c3ccccc3n2)c1`: 40.3% (inactive); `COc1ccc(/C=C/c2nc3ccccc3n3c(-c4ccc(Cl)cc4)nnc23)cc1`: 87.5% (inactive). As to `CNS(=O)(=O)c1ccc(Nc2ccc(C(F)(F)F)cc2)c(-c2cn(C)cn2)c1`, the growth was 51.1% (inactive). To `CCS(=O)(=O)N1CCCC(C(=O)Nc2nc3ccc(NC(=O)c4ccc(F)c(OC)c4F)cc3s2)C1` (stereo not drawn) belongs 65.9% (inactive); to `C#CCOc1cc(N(CC)CC)ccc1C(C(=O)NC(C)(C)C)N(C(=O)C1CCc2cc(F)ccc2O1)c1cc(C)cc(C)c1` (stereo not drawn), 19.5% (inactive). With `C#CCOc1ccc(/C=N/Nc2nc(-c3ccc(Cl)cc3)cs2)cc1OC`, the growth was 64.6% (inactive). Consider `O=C(COc1ccc2c(c1)CCCC(=O)N2)NCc1ccccc1`, for which the growth is 90.6% (inactive).

In the case of `CN(C)c1nc(NCCNS(=O)(=O)c2ccc(C3=Nc4c(N)nc(N)nc4NC(c4ccccc4)C3)cc2)nc(Nc2ccc(F)cc2)n1` (stereo not drawn), the growth is 36.4% (inactive). Next, `CC1(C)CC[C@]2(C(=O)O)CC[C@]3(C)C(=CCC4[C@@]5(C)C[C@@H](O)[C@@H]6OC(c7ccccc7F)OC[C@@]6(C)C5CC[C@]43C)C2C1` (stereo partly drawn): 3.62% (active); `Cc1cccc(-c2nc(Nc3ccc(C)c(S(N)(=O)=O)c3)c3ccccc3n2)c1`: 29.4% (inactive). Next, `COC(=O)C[C@](O)(CCCC(C)(C)O)C(=O)O[C@H]1C(OC)=C[C@@]23CCCN2CCc2cc4c(cc2[C@@H]13)OCO4`: -23.4% (active). On to `Cn1cc(-c2cc(N)n3nc(-c4cn(C)c5ccccc45)cc3n2)c2cc(Cl)ccc21`, for which the growth was -74.5% (active). Consider `CC1(C)CC[C@]2(C(=O)O)CC[C@]3(C)C(=CCC4[C@@]5(C)C[C@@H](O)[C@@H]6OC(c7ccco7)OC[C@@]6(C)C5CC[C@]43C)C2C1` (stereo partly drawn), for which the growth is 16.8% (inactive). On to `Cn1cc(-c2cc3nc(-c4c[nH]c5ccc(Cl)cc45)cc(N)n3n2)c2ccccc21`, for which the growth is -83% (active). Next, `COc1ccc(Cc2nn(CC(=O)N/N=C/c3ccc(F)cc3)c(=O)c3c(C)noc23)cc1`: 17.8% (inactive).

For the origin of these results see PubChem BioAssay (NCI).
